According to PubChem BioAssay (Tox21):
Records with an inconclusive call do not appear. The source made the active and inactive calls. Unless noted, calls come from the whole dose curve; as a rule, active = well fitted curve in the direction sought with a large enough effect in the repeat runs; inconclusive = weak or mixed curves; inactive = no such curve, though single readings can be large; an effect the other way counts as inactive or inconclusive.

Key:
[1] = qHTS RealTime-Glo MT Cell Viability Assay in HEK293 cells - 0 hour (AID 1224880); note: top concentration of the series differs between compounds; nearly all actives have a fitted effect of over 45% in size
Summary of the method: (§1)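 Measured as luminescence from the same continuously cultured HEK293 wells at successive time points (0, 8, 16, 24, 32, 40 h) after compound addition. Reagent present from seeding; dosing at 5 h; incubation 37 C.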

[2] = A CellTox Green Cytotoxicity Assay to monitor cytotoxicity in HEK293 cells - 32 hour (AID 1224881); note: nearly all actives have a fitted effect of over 40% in size
Summary of the method: (§2)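 Homogeneous no-lysis format: HEK293 cell suspension mixed with CellTox Green reagent, seeded, incubated 5 h at 37 C/5% CO2, then dosed by pintool with compound in DMSO.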

[3] = A CellTox Green Cytotoxicity Assay to monitor cytotoxicity in HepG2 cells - 0 hour (AID 1224882); note: nearly all actives have a fitted effect of over 35% in size
Summary of the method: (§3)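 Fluorescent DNA-binding dye, 600 HepG2 cells/well, 5 h preincubation then compound in DMSO; same plates read at 0–40 h, 37 C.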

[4] = A CellTox Green Cytotoxicity Assay to monitor cytotoxicity in HepG2 cells - 32 hour (AID 1224883); note: nearly all actives have a fitted effect of over 50% in size
Summary of the method: as §3

[5] = A CellTox Green Cytotoxicity Assay to monitor cytotoxicity in HEK293 cells - 8 hour (AID 1224884); note: nearly all actives have a fitted effect of over 35% in size
Summary of the method: as §2

[6] = qHTS RealTime-Glo MT Cell Viability Assay in HEK293 cells - 24 hour (AID 1224886); note: top concentration of the series differs between compounds; nearly all actives have a fitted effect of over 50% in size
Summary of the method: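 Luminescence generated by NanoLuc from substrate produced by living HEK293 cells served as the viability signal. Each value reflects the reading at its stated time point during continuous 40 h compound exposure at 37 C.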

[7] = qHTS RealTime-Glo MT Cell Viability Assay in HEK293 cells - 8 hour (AID 1224887); note: top concentration of the series differs between compounds; nearly all actives have a fitted effect of over 50% in size
Summary of the method: as §1

[8] = qHTS RealTime-Glo MT Cell Viability Assay in HepG2 cells - 0 hour (AID 1224889); note: nearly all actives have a fitted effect of over 50% in size
Summary of the method: (§4)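 Tox21 10K library screened in qHTS format on HepG2 cells carrying RealTime-Glo reagents. Compounds were added after a 5 h preincubation, and the luminescent signal from continuous culture was measured repeatedly during 40 h treatment.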

[9] = A CellTox Green Cytotoxicity Assay to monitor cytotoxicity in HepG2 cells - 8 hour (AID 1224890); note: nearly all actives have a fitted effect of over 45% in size
Summary of the method: as §3

[10] = qHTS assay to identify small molecule antagonists of the estrogen receptor alpha (ER-alpha) signaling pathway using the BG1 cell line in the presence of 0.1 nM 17-beta-estradiol - cell viability counter screen (AID 1259241); note: nearly all actives have a fitted effect of over 40% in size
Summary of the method: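 The cell line endogenously expresses full-length ER-alpha and carries four EREs driving luciferase. Cells are cultured 5 days hormone-free, treated 22 hr with compounds and 0.1 nM estradiol, then viability is read by fluorescence.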

[11] = qHTS assay to identify small molecule antagonists of the androgen receptor (AR) signaling pathway using the MDA cell line in the presence of 0.5 nM R1881 - cell viability counter screen (AID 1259242); note: nearly all actives have a fitted effect of over 45% in size
Summary of the method: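 Human breast carcinoma MDA-kb2 cells, cultured without CO2, receive compounds alongside 0.5 nM (final) R1881 agonist. After 16 hr at 37C, viability is taken as live-cell protease signal.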

[12] = qHTS assay to identify small molecule phospholipidosis (PLD) inducers (AID 1259344; active = well fitted curve in the direction sought with a large enough effect; an effect the other way counts as inactive or inconclusive)
Summary of the method: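 Accumulated phospholipid, stained red by LipidTOX during 24 h compound treatment of HepG2 cells at 37 C, is quantified from images as pit number and intensity, normalised per cell using Hoechst-stained nuclei.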

[13] = qHTS assay to identify small molecule HDAC inhibitors (AID 1259364); note: potency is the fitted concentration of half-maximal effect;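 note: wild-type HCT-116 cells with endogenous class I/II HDAC activity; nearly all actives have a fitted effect of over 45% in size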
Summary of the method: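 After a 2 hr compound incubation (37C, 5% CO2), HCT-116 cells seeded at 1,500/well the day before received HDAC-Glo reagent; signal read as luminescence after 30 min at room temperature.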

[14] = qHTS assay to identify small molecule HDAC inhibitors - cell viability counter screen (AID 1259365)
Summary of the method: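 Viability readout: CellTiter-Glo luminescence. Wild-type HCT-116 cells, 2hr compound treatment following overnight attachment at 37 C.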

[15] = qHTS assay to identify small molecule agonists of the sonic hedgehog signaling (Shh) pathway - cell viability counter screen (AID 1259366); note: nearly all actives have a fitted effect of over 50% in size
Summary of the method: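 Viability measured fluorometrically (CellTiter-Fluor, 1hr, 37C) in 3T3 Gli1-Luc reporter cells after 23hr compound exposure within a 24hr incubation at 37C/5% CO2.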

[16] = A CellTox Green Cytotoxicity Assay to monitor cytotoxicity in HEK293 cells - 16 hour (AID 1224888); note: nearly all actives have a fitted effect of over 35% in size
Summary of the method: as §2

[17] = qHTS RealTime-Glo MT Cell Viability Assay in HepG2 cells - 16 hour (AID 1224885); note: nearly all actives have a fitted effect of over 50% in size
Summary of the method: as §4

[18] = molecular target: Estrogen receptor (Homo sapiens) (UniProt P03372); assay: qHTS assay to identify small molecule antagonists of the estrogen receptor alpha (ER-alpha) signaling pathway using the BG1 cell line in the presence of 0.1 nM 17-beta-estradiol (AID 1259244); note: nearly all actives have a fitted effect of over 50% in size
Summary of the method: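 Seeding of stripped-serum-adapted VM7Luc4E2 cells, 24 h attachment, compound transfer, then 0.1 nM final 17beta-estradiol; after 22 h incubation, ONE-Glo reagent and luminescence reading.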

[19] = qHTS assay to identify small molecule antagonists of the sonic hedgehog signaling (Shh) pathway - cell viability counter screen (AID 1259367); note: nearly all actives have a fitted effect of over 55% in size
Summary of the method: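 CellTiter-Fluor signal in conditioned medium-stimulated 3T3 Gli1-Luc cells, 23 hr compound exposure, 37C.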

[20] = molecular target: Androgen receptor (Homo sapiens) (UniProt P10275); assay: qHTS assay to identify small molecule antagonists of the androgen receptor (AR) signaling pathway using the MDA cell line in the presence of 0.5 nM R1881 (AID 1259243); note: nearly all actives have a fitted effect of over 50% in size
Summary of the method: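 Cells: MDA-kb2 (MMTV-luc). Stimulus: 0.5 nM R1881. Time: 16 hr, 37C, no CO2. Detection: ONE-Glo luminescence after 30 min at RT.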

Measured: Potency

Estrogen receptor (Homo sapiens), sequence (P03372 whole entry, looked up): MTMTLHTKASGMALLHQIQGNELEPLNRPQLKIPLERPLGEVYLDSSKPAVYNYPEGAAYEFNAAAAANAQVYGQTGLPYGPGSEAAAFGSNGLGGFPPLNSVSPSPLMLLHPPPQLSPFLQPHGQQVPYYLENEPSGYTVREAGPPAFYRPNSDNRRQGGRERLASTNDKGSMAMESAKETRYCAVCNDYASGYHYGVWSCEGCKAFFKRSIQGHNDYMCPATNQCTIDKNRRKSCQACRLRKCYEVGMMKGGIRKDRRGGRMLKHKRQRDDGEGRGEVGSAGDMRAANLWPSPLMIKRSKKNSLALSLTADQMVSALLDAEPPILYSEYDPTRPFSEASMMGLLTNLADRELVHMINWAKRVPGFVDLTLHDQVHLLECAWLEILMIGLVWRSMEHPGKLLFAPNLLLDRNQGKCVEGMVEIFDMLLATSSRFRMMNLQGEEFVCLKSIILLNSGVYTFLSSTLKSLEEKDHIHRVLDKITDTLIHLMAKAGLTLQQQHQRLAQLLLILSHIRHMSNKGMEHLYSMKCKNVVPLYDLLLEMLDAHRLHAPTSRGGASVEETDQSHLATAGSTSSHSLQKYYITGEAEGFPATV
Androgen receptor (Homo sapiens), sequence (P10275 whole entry, looked up): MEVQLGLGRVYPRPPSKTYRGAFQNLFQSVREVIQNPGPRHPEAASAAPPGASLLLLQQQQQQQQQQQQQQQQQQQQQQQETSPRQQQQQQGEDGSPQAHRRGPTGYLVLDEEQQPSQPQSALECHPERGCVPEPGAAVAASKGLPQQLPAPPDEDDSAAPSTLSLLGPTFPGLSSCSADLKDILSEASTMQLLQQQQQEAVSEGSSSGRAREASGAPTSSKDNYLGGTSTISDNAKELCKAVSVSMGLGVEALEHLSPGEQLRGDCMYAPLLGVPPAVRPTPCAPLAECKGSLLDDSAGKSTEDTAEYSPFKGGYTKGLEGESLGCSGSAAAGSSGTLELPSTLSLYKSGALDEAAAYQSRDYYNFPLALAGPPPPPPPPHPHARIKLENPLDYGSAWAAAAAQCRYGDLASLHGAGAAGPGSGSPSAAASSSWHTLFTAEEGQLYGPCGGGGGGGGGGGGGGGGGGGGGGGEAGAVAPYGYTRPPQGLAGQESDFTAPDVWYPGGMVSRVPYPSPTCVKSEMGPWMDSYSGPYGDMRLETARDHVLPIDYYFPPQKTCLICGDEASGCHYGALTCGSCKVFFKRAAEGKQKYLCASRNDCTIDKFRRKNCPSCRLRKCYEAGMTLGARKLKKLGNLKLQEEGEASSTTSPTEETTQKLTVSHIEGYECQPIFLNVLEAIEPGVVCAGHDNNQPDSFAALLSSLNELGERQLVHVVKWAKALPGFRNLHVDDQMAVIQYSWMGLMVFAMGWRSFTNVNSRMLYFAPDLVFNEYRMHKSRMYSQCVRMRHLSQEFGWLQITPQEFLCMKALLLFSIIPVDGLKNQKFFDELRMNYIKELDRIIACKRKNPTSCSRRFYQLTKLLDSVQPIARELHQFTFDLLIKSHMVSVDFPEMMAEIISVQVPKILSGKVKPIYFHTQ

ClC(Cl)(Cl)Cl
inactive: [1] | [2] | [3] | [4] | [5] | [6] | [7] | [8] | [9] | [10] | [11] | [12] | [13] | [14] | [15]

CCCCCCCCBr
inactive: [1] | [2] | [3] | [4] | [5] | [6] | [16] | [8] | [9] | [10] | [11] | [13] | [14] | [15]

O=C(Cl)OCc1ccccc1
inactive: [1] | [2] | [3] | [4] | [17] | [6] | [7] | [16] | [8] | [9] | [10] | [11] | [18] | [13] | [14] | [15] | [19]

OCC(Cl)CCl (stereo unspecified)
inactive: [1] | [2] | [3] | [4] | [5] | [7] | [16] | [8] | [9] | [10] | [11] | [18] | [13] | [14] | [15] | [19]

CCCCS(=O)(=O)Cl
inactive: [1] | [2] | [3] | [4] | [5] | [6] | [7] | [16] | [8] | [9] | [10] | [11] | [13] | [14] | [15]

CN1COCN(Cc2cnc(Cl)s2)/C1=N\[N+](=O)[O-]
inactive: [1] | [2] | [3] | [4] | [17] | [6] | [7] | [16] | [8] | [9] | [10] | [11] | [13] | [14] | [15]

CN=CNc1ccc(C)cc1C
inactive: [1] | [2] | [3] | [4] | [17] | [6] | [7] | [16] | [8] | [9] | [10] | [11] | [18] | [13] | [14] | [15] | [19]

NCCOS(=O)(=O)O
inactive: [1] | [2] | [3] | [4] | [5] | [6] | [7] | [16] | [8] | [9] | [10] | [11] | [18] | [13] | [14] | [15] | [19]

COc1ccc(CN2CCNCC2)c(OC)c1OC
inactive: [1] | [2] | [3] | [4] | [5] | [7] | [8] | [9] | [10] | [11] | [18] | [12] | [13] | [14] | [15] | [19]

CN(CCO)CCO
inactive: [1] | [2] | [3] | [4] | [5] | [6] | [7] | [16] | [8] | [9] | [10] | [11] | [18] | [13] | [14] | [15] | [19]

C[C@H](N)C(=O)c1ccccc1
inactive: [1] | [2] | [3] | [4] | [5] | [6] | [7] | [16] | [8] | [9] | [10] | [11] | [20] | [18] | [12] | [13] | [14] | [15] | [19]

CCCOC(=O)Cc1ccc(OCC(=O)N(CC)CC)c(OC)c1
inactive: [1] | [2] | [3] | [4] | [17] | [6] | [7] | [16] | [8] | [9] | [10] | [11] | [12] | [13] | [14] | [15] | [19]

COC1=CC(=O)O[C@@H](/C=C/c2ccccc2)C1
inactive: [1] | [2] | [3] | [4] | [5] | [6] | [7] | [8] | [9] | [10] | [11] | [14] | [15] | [19]
active: [13] 24.7 µM

CCOC(=O)Nc1cccc(OC(=O)Nc2ccccc2)c1
active: [13] 3.86 µM
inactive: [1] | [2] | [3] | [5] | [17] | [6] | [7] | [16] | [8] | [9] | [10] | [11] | [14] | [15] | [19]
